VACV Venus inh – vaccinia inhibition (Venus reporter). Vaccinia virus Venus reporter expression, fluorescence. Potency, µM (top dose mostly 36.5 µM), inactives show top-dose activity change, negative = inhibition, hits mostly inhibitors. actives 0.46% (n = 330,000). AID 720580; calls by dose curve; tested in A549 cells; note: potency is the fitted concentration of half-maximal effect; % is set by controls: 0 for no effect and ±100 for the full control effect; nearly all actives have a fitted effect of over 30% in size
Cycloheximide cs – counter-screen hit for Shiga toxin inhibitors, cycloheximide. cell reporter, cycloheximide protein synthesis inhibition counterscreen. max response, %. actives 12% (n = 300,000). AID 2314; in the data active = max response mostly above about 13%, no sharp cut-off; inactive = mostly below about 14%; note: read at 38.3 µM for the half of the compounds with a filed dose; 0% is about no effect
Lassa entry inh – inhibitors of Lassa virus binding or cell entry. Lassa virus pseudotype entry inhibition, cell reporter. Potency, µM (titrated, usually from 37.9 µM), without a hit: at the highest dose activity change, negative = inhibition, actives largely listed as inhibitors. actives 1.2% (n = 300,000). AID 540256; calls by dose curve; tested in HEK293 cells; note: potency is the fitted concentration of half-maximal effect; % is set by controls: 0 for no effect and ±100 for the full control effect; nearly all actives have a fitted effect of over 50% in size
VACV mCherry inh – vaccinia inhibition (mCherry reporter); Vaccinia virus mCherry reporter infection, fluorescence; Potency, µM (titrated, usually from 36.5 µM), for the others: top-dose activity change, negative = inhibition, hits mostly inhibitors; actives 0.63% (n = 310,000); calls by dose curve; tested in A549 cells; note: potency is the fitted concentration of half-maximal effect; % is set by controls: 0 for no effect and ±100 for the full control effect; nearly all actives have a fitted effect of over 35% in size
MARV entry inh – Marburg virus entry inhibition. Marburg virus pseudotyped entry inhibition, cell reporter. Potency, µM (titrated, usually from 37.8 µM), without a hit: at the highest dose activity change, negative = inhibition, usual class: inhibitors. actives 1.8% (n = 300,000); calls by dose curve; tested in HEK293 cells; note: potency is the fitted concentration of half-maximal effect; % is set by controls: 0 for no effect and ±100 for the full control effect
Shiga toxin inh – inhibitors of Shiga toxin in Vero cells; Vero cells, Shiga toxin protein synthesis inhibition reporter; inhibition, % at 38.7 µM; actives 9.2% (n = 290,000); AID 2315; in the data active = inhibition mostly above about 28%, no sharp cut-off; inactive = mostly below about 43%; note: 0% is about no effect
Active calls of the source: *; i = inactive; ? = inconclusive; . = no result given; + = active, no number; ! = a repeat was not active; [ ] = remark or other dose. Only a selection was taken, and hits are over-represented in it overall.

SMILES	VACV Venus inh	Cycloheximide cs	Lassa entry inh	VACV mCherry inh	MARV entry inh	Shiga toxin inh
Cc1ccccc1N=Nc1c(C)[nH]n(C(N)=S)c1=O	-15%	20*	18%	-26%	-1%	67*
O=C(COc1ccc(Cl)cc1Cl)N1CCCCCC1	.	28	18%	.	16%	22
O=C(Nc1cccc(-c2nc3cccnc3s2)c1)c1cccnc1Cl	0%[7.34 µM]	18*	.	i[7.34 µM]	.	31*
Cc1ccc(OCC(=O)Nc2ccc(OCc3cc(=O)n4ccsc4n3)cc2)cc1	3%	.	6%[46.1 µM]	-6%	-3%[46.1 µM]	.
Cc1ccc(C(=O)Oc2oc(-c3ccco3)nc2C=Nc2ccccc2)cc1	.	31*	.	.	-5%	89*
CC1(CCc2ccccc2)NC(=O)N(CC(=O)O)C1=O (configuration not stated)	0%	-4	.	i	.	-7
CCOc1ccc(C(=O)N(Cc2nc(-c3cccc(C)c3)no2)C(C)C)cc1	-13%	.	?	i	-10%[46.1 µM]	.
c1ccc2c(-c3nc4ccccc4[nH]3)cccc2c1	-28%	.	.	-16%	.	.
CC(On1c(-c2ccccc2)nc2ccc(Cl)cc21)C(=O)O (configuration not stated)	-11%	28*	?	i	19%[46.1 µM]	56*
COCCCNC(=O)CC(NCCCOC)C(=O)O (configuration not stated)	-5%	-6	3%	-9%	6%	4
Cc1cc(C)cc(N(CC(=O)NC(C)(C)C)C(=O)CCC(=O)Nc2nccs2)c1	.	1	.	.	.	-3
COc1cc(C2CC(=O)N(CC(=O)NCC3CCCO3)c3ccccc3S2)cc(OC)c1OC (configuration not stated)	-20%	-10	2%[46.1 µM]	i	11%[46.1 µM]	-5
Cc1cc2c(cc1C)C(c1cccc([N+](=O)[O-])c1)CC(=O)N2 (configuration not stated)	1µM*	-3	?	0.35µM*	4.5µM*	-25
CCCCNC(=O)c1cc2n(n1)[C@@H](C(F)(F)F)C[C@H](c1ccccc1)N2	.	.	.	.	-19%	.
O=C(C[n+]1cccc(Cl)c1)c1ccc(O)c(O)c1	-8%	.	.	-8%	.	.
Cc1ccc2ncc(C(=O)N3CCN(c4ccccc4F)CC3)c(=O)n2c1	-8%	.	.	-8%	-7%[46.1 µM]	.
Fc1cnc(N2CCOCC2)nc1N1CCc2ccccc21	-27%	12	16%	.	?	+
O=C(Nc1ccc(Cl)cc1)Nc1nnc(-c2ccncc2)s1	-26%	0	4µM*	-8%	?	-8
CC(CCn1cccn1)NC(=O)CCc1nnc(C2CCCCC2)o1 (configuration not stated)	-3%	-3	18%[46.1 µM]	i	-4%[46.1 µM]	-13
O=C(COC(=O)CNC(=O)C1CCCCC1)Nc1ccc2c(c1)OCCO2	-6%	26*	?	i	8%	43
CCN(Cc1ccccc1)S(=O)(=O)c1ccc2c(c1)CC(C)N2C(=O)C1CCC1 (configuration not stated)	-11%	.	2.8µM*	-13%	.	.
CCc1ccc(-c2cc(C)no2)cc1S(=O)(=O)NCCc1ccccc1	.	35*	.	.	.	19
COc1ccc(C(=O)NCCSc2ccccc2)cc1	-8%	46*	?	i	?	21*
Cc1ccc(O)c(NS(=O)(=O)c2cccc3nsnc23)c1	-21%	14*	6%[46.1 µM]	-17%	10%[46.1 µM]	-4
CNc1sc(C(=O)c2cccs2)c(N)c1-c1nc2ccccc2s1	-24%	40*	?	-23%[1.46 µM]	-26%	176*
SMILES	VACV Venus inh	Cycloheximide cs	Lassa entry inh	VACV mCherry inh	MARV entry inh	Shiga toxin inh
CC(=O)c1cccc(NC(=O)c2cc(-c3ccc(C)cc3)on2)c1	-6%	30*	-11%	i	21%	+
O=C(CCCn1c(=O)c2cccn2c2ccccc21)NCCc1ccc(Cl)cc1	-14%	.	?	-9%	.	.
COc1cccc(NC(=O)COC(=O)C2C3CC4OC(=O)C2C4C3)c1 (configuration not stated)	7%	21*	10%	6%	-4%[46.1 µM]	29
Cc1cccc(-n2c(C)cc(C(=O)NC3CCCCC3)c2C)c1	-24%	94*	?	-11%	?	85*
CC(C)OCCCNC(=O)c1ccc(CS(=O)(=O)c2cccc(C(F)(F)F)c2)o1	-20%	0	-11%[46.1 µM]	-15%	0%[46.1 µM]	-6
CN(C)N1C(=O)C2C3C=CC(O3)C2C1=O (configuration not stated)	-3%	.	13%[46.1 µM]	i	-2%[46.1 µM]	.
O=C(COc1ccccc1O)Nc1ccccc1Cl	-8%	71*	0%	-14%	-19%[46.1 µM]	93*
O=C(NCc1ccccn1)Nc1ccccc1Cl	.	25*	.	.	.	32*
CCOC(=O)c1ccc(NS(=O)(=O)N2CCCCCC2)cc1	-18%	32*	?	.	20%	74*
O=C(Nc1nnc(-c2ccccc2Cl)o1)c1cc2cc([N+](=O)[O-])ccc2s1	.	-2	4%	.	13%	-5
C/C(=N\NC(=O)C(N)=O)c1ccc(Br)cc1	-15%	-1	2%	-4%	?	13
NS(=O)(=O)c1ccc(NS(=O)(=O)c2ccc(C3CNC(=O)C3)cc2)cc1 (configuration not stated)	-13%	5	13%	-4%	2%[46.1 µM]	-5
C/C(=N/NC(=O)c1ccc(-c2ccccc2)cc1)c1cccc(O)c1	-11%	8	-8%[46.1 µM]	?	2%[46.1 µM]	22
COC(=O)c1ccc(C2C(Oc3ccccc3)C(=O)N2CCc2ccc(F)cc2)cc1 (configuration not stated)	.	-4	-13%	.	?	-4
CCCc1oc2ccc(NS(=O)(=O)c3ccc(OC)cc3)cc2c1C(=O)OCC	?	.	1µM*	?	.	.
CC(C)C(=O)O/N=C(\N)c1ccccn1	5%	8	9%	-7%	?	22
CCCCN(CC)CCNC(=O)Cn1cnc2sc(C)c(S(=O)(=O)N3CCN(c4ccccc4OC)CC3)c2c1=O	-17%	.	16%[46.1 µM]	-12%	13%[46.1 µM]	.
COc1ccc(C(=O)NCc2ccccc2)cc1Br	-12%	-1	12%	-8%	?	-8
Cc1ccc(NC(=S)N(CCCN2CCOCC2)Cc2cccnc2)cc1C	11%	-2	1%	7%	15%[46.1 µM]	-9
CC(C)(C)C(=O)/C=C(N)/C=C/c1ccccc1	.	28*	17%	.	?	35
Cc1cccc(N2CCN(C(=O)c3sc4nc5n(c(=O)c4c3C)CCC5)CC2C)c1 (configuration not stated)	-11%	.	6%[46.1 µM]	-10%	.	.
O=C(Nc1ccc2nsnc2c1)N1CCCCC1	-4%	30*	13%	-10%	20%	55
CC(C)Oc1cccc(C(=O)C2CCCN(C(=O)c3ccnn3C)C2)c1 (configuration not stated)	-12%	10	.	-5%	.	17
O=C(c1cccc(Cl)c1)N1CCCc2ccccc21	-12%	-3	1%	i	5%	.
CC1CC1c1ccc(/C=C(\C#N)C(=O)Nc2ccccc2Cl)o1 (configuration not stated)	-13%	52*	11%	-3%	?	30*
CC(=O)N(C)c1ccc(OCC(O)Cn2c3ccc(Cl)cc3c3cc(Cl)ccc32)cc1 (configuration not stated)	-8%	-1	?	-3%	11µM*	-8
CCCc1nc([N+](=O)[O-])c(S(=O)(=O)c2ccccc2)n1CC(C)C	?	-3	?	?	12µM*	-5
CC(C)n1cnc(S(=O)(=O)N2CCCC(C(=O)NCc3ccccc3Cl)C2)c1 (configuration not stated)	0%	.	10%[46.1 µM]	3%	.	.

Source: PubChem (National Center for Advancing Translational Sciences (NCATS))
